Compounds without any hit were thinned out: in the full panel of roughly 83,000, 20% have a hit.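 Testing used 96-well plates and a 48-hour single-concentration exposure. Example: -40 means 40% of the starting cells died.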 Activity calls are given as the source filed them. How the source made its calls: active means growth percent below 10; inactive means the rest.
Legend:
Experiment in all cases: NCI-60 one-dose screen, 48 h (100 = growth as untreated, 0 = no growth, -100 = all killed)
Details in all cases: 10 µM unless noted
[1] = test system: SR leukemia
[2] = test system: RPMI-8226 leukemia
[3] = test system: OVCAR-8 ovarian
[4] = test system: OVCAR-5 ovarian
[5] = test system: OVCAR-4 ovarian
[6] = test system: SK-OV-3 ovarian
[7] = test system: IGROV1 ovarian
[8] = test system: OVCAR-3 ovarian
[9] = test system: HS 578T breast
[10] = test system: NCI/ADR-RES ovarian
[11] = test system: T-47D breast
[12] = test system: BT-549 breast
[13] = test system: MDA-MB-435 melanoma
[14] = test system: SW-620 colon
[15] = test system: MCF7 breast
[16] = test system: HCT-116 colon
[17] = test system: HCC-2998 colon
[18] = test system: KM12 colon

Measured: growth

CCOC(=O)N1CCN(S(=O)(=O)c2oc(-c3ccc(Cl)cc3)nc2C#N)CC1
inactive: [2] 67.3% | [3] 70.8% | [4] 106% | [5] 103% | [6] 102% | [7] 87.9% | [8] 32.2% | [9] 102% | [10] 102% | [11] 65.4% | [12] 92.2% | [13] 98.6% | [15] 62.2% | [16] 14.1% | [17] 104% | [18] 108%
active: [1] 4.64% | [14] -49%

Cc1ccc(O)c(NC(=O)c2ccc(CNc3ccnc(C(F)(F)F)c3)cc2)c1
inactive: [1] 36.4% | [2] 15.2% | [3] 69.6% | [4] 76.9% | [5] 53.1% | [6] 82% | [7] 51.4% | [8] 140% | [9] 85.4% | [10] 50.3% | [11] 82.3% | [12] 52.3% | [13] 39.6% | [14] 87% | [15] 37.6% | [16] 66.4% | [17] 27.7% | [18] 72.3%

COc1ccc(C(O)c2cc3c(N)c(C(=O)Nc4cccc(Cl)c4)sc3nc2C)cc1 (stereo unspecified)
inactive: [1] 13.2% | [2] 15.8% | [3] 13.5% | [4] 28.5% | [5] 50.7% | [6] 19% | [7] 24.5% | [10] 13.2% | [11] 42.2% | [12] 38.3% | [14] 27.1% | [15] 15.1% | [16] 10.3%
active: [8] 7.47% | [9] -8.06% | [13] 0.877% | [17] -19.9% | [18] 9.91%

COC(=O)c1c2c(n3ccc(C)cc13)C(=O)c1ccccc1C2=O
inactive: [1] 45.9% | [2] 61.1% | [3] 60.2% | [4] 116% | [5] 81.7% | [6] 103% | [7] 64.5% | [8] 67.6% | [9] 77.7% | [10] 72.8% | [11] 82% | [12] 69.7% | [13] 93.4% | [14] 54.3% | [15] 55.9% | [16] 41.6% | [17] 94.6% | [18] 59.4%

CC(C)CCSc1nc(Nc2ccccc2)c(C#N)c(-c2ccccc2)n1
active: [5] -7.19%
inactive: [1] 27.2% | [2] 73.9% | [3] 42.7% | [4] 64.9% | [6] 69.1% | [7] 17.3% | [8] 57.6% | [9] 14.3% | [10] 52.4% | [11] 58.3% | [12] 62.1% | [13] 94% | [14] 56.9% | [15] 45.6% | [16] 27.5% | [17] 46.3% | [18] 89.9%

O=C1NC(=Nc2ccc(O)cc2)S/C1=C\c1cccs1
inactive: [1] 11.6% | [3] 48.5% | [4] 84.5% | [5] 48.8% | [6] 62.6% | [7] 38.5% | [9] 32.6% | [10] 32.1% | [11] 32.5% | [12] 35.8% | [14] 27.2% | [15] 11.8% | [16] 32.9% | [17] 59% | [18] 13.9%
active: [2] 2.94% | [8] 8.01% | [13] -24.7%

COc1cccc(/C=C/C(=O)c2cc3c(N)c(C(=O)Nc4cccc(Cl)c4C)sc3nc2C)c1
active: [1] 7.93% | [2] -32.6% | [3] -33.4% | [4] 7.92% | [7] -18.7% | [8] -60.5% | [9] 4.67% | [10] -3.64% | [11] 9.1% | [12] -22.3% | [13] -20.4% | [14] -28.7% | [15] 3.5% | [16] -34.2% | [17] -79.8% | [18] -19.6%
inactive: [5] 38.1% | [6] 14.7%

CC(C)c1ccc(NC(=O)Nc2ccc(NC(=O)c3ccccc3N)cc2)cc1
inactive: [1] 17.9% | [3] 61.5% | [4] 60.5% | [5] 59.4% | [6] 46.8% | [7] 72.6% | [8] 49% | [10] 89.5% | [11] 38.2% | [12] 77% | [13] 46.5% | [14] 54.1% | [15] 31.6% | [16] 51.8% | [17] 23.5% | [18] 29.8%
active: [2] -0.137% | [9] -3.9%

CN1CCN(Cc2ccc(NC(=O)c3cncc(C#Cc4cncc5[nH]ncc45)c3)cc2C(F)(F)F)CC1
active: [1] -4.67% | [2] 1.42% | [4] 4.44% | [6] 8.47% | [7] -43.8% | [9] -35.5% | [13] 2.84% | [14] -29.1% | [16] 1.91% | [17] 6.34% | [18] 3.69%
inactive: [3] 18.2% | [5] 10.2% | [8] 15.8% | [10] 57.4% | [11] 31.3% | [12] 23.5% | [15] 20.5%

CCSC1=CC(=O)c2ccccc2C1=O
active: [5] -95.2% | [8] -26.7% | [11] -41.9% | [16] 2.56%
inactive: [1] 37.6% | [2] 45.7% | [3] 49.4% | [4] 116% | [6] 95.6% | [7] 59.5% | [9] 94.8% | [10] 71.8% | [12] 91.4% | [13] 80.2% | [14] 54.9% | [15] 12.9% | [17] 117% | [18] 93.8%

C=C1C(=O)O[C@H]2[C@H]1CC/C(Cn1cc(-c3cc(C(F)(F)F)cc(C(F)(F)F)c3)nn1)=C\CC[C@@]1(C)O[C@@H]21
active: [1] -48.5% | [2] -31.4% | [3] -85.7% | [4] -69.4% | [5] -95.1% | [6] -89.5% | [7] -78.6% | [8] -92.7% | [9] -30.5% | [10] -35.7% | [11] -60.6% | [12] -78% | [13] -81.7% | [14] -35.8% | [15] -67.6% | [16] -87.2% | [17] -87.4% | [18] -77.1%

Cn1cc(-c2nn3cc(-c4ccccc4)nc3s2)c2ccccc21
active: [13] -1.83%
inactive: [1] 13.2% | [2] 91.2% | [3] 89.4% | [4] 70.5% | [5] 63.6% | [6] 68.7% | [7] 52.1% | [8] 72.7% | [9] 62.3% | [10] 70.5% | [11] 59.6% | [12] 78.1% | [14] 43.7% | [15] 55.6% | [16] 69.3% | [17] 86% | [18] 41.6%

CCN(CC)c1ccc(/C=C\c2cc(C)c3cc(C)ccc3n2)cc1
active: [10] -4.28% | [11] -22.3% | [12] -11.5% | [13] 3.36% | [16] 6.6%
inactive: [1] 34.2% | [2] 17.3% | [3] 34.8% | [4] 70.9% | [5] 50.4% | [6] 40.1% | [7] 22% | [8] 33.4% | [9] 42.5% | [14] 23.1% | [15] 19.9% | [17] 13.6% | [18] 27.1%

CCCCCCCC/C=C\CCCCCCCCOc1ccccc1CC(=O)NCC[N+]1(C)CCCCC1
active: [1] -5.14%
inactive: [2] 19.7% | [3] 60.5% | [4] 66.2% | [5] 34.1% | [6] 85.2% | [7] 16.5% | [8] 41.3% | [9] 77.2% | [10] 99.3% | [11] 59.9% | [12] 47.9% | [13] 41.5% | [14] 61.1% | [15] 80% | [16] 48.2% | [17] 57.5% | [18] 22.5%

CCN1C(=O)N(CC)C2C1NN=c1s/c(=C3\C(=O)N(CCc4ccccc4)c4ccccc43)c(=O)n12 (stereo unspecified)
inactive: [1] 10.7% | [3] 13.5% | [4] 20.6% | [5] 38.3% | [6] 32.3% | [7] 18.9% | [11] 44.4% | [12] 14.2% | [14] 23.1% | [15] 11.6% | [17] 13.2% | [18] 13.9%
active: [2] 8.77% | [8] -16.9% | [9] 5.14% | [10] -9.34% | [13] -40.9% | [16] 2.18%

C=C(C)[C@@H]1CC[C@]2(CO)CC[C@]3(C)[C@H](CC[C@@H]4[C@@]5(C)CCC(NCCc6ccc(O)cc6)C(C)(C)[C@@H]5CC[C@]43C)[C@@H]12 (stereo partly specified)
active: [1] -46.8% | [2] -53.5% | [3] -79.4% | [4] -72.4% | [5] -89.3% | [7] -85.5% | [8] -95% | [9] -54.5% | [10] -71% | [11] -66.3% | [13] -92.4% | [14] -80% | [15] -77.9% | [16] -89.9% | [17] -90.1% | [18] -84%
inactive: [6] 75.8% | [12] 33.9%

CCN1CCN(CC(=O)Nc2nc3ccc(NCc4ccc(Br)cc4)cc3s2)CC1
inactive: [2] 41.8% | [3] 81.8% | [4] 76% | [5] 72.9% | [6] 90% | [7] 86.8% | [8] 57.2% | [9] 81.3% | [10] 79.3% | [11] 48.1% | [12] 85.7% | [15] 10.3% | [16] 17.8% | [17] 62.6% | [18] 52.8%
active: [1] 0.987% | [13] -6.35% | [14] 5.94%
